# Compounds with a hit are over-represented: about 2.3% of the library has one in this group of screens.
# CHRM1 PAM – positive allosteric modulators of human M1 muscarinic receptor; P11229; CHO-K1 hM1, Fluo-8 calcium fluorescence, ACh EC20; 0% = ACh EC20, 100% = maximal ACh; activation, % at 3 µM; 360,000 compounds, 0.088% hits; in the data active = activation above about 19%, passing the limit was not always enough
# Target sequence (P11229 whole entry, looked up): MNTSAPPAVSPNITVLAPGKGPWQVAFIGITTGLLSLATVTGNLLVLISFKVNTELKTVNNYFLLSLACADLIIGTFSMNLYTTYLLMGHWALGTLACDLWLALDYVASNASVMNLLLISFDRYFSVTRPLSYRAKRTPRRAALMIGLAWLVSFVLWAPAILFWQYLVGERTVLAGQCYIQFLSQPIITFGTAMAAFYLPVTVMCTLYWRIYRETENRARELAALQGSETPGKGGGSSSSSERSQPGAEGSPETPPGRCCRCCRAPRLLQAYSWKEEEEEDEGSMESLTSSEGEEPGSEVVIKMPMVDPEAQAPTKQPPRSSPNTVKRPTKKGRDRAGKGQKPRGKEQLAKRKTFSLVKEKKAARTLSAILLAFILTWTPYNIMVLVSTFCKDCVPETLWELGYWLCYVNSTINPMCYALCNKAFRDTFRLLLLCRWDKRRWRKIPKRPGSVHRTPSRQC
# M1 ag parental – nonselective activator or artifact in parental CHO-K1 cells; AID 602248; Fluo-8 calcium fluorescence; scaled to maximal ATP response, vehicle zero; 360,000 compounds, 0.48% hits; activation, % at 3 µM; in the data active = activation above about 15%;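 note: untransfected CHO-K1 host cells lacking M1 receptor as counterscreen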
# CHO-K1 Ca antag – nonselective inhibitor or artifact in parental CHO-K1 cells; ATP-induced calcium, Fluo-8 fluorescence; 360,000 compounds, 0.6% hits; inhibition, % at 3 µM;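 active = inhibition above a per-plate cutoff, the plate's mean sample inhibition plus 3 SD, cut at about 24% in these data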;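 note: 0% = DMSO plus EC80 ATP and 100% = DMSO alone without ATP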
# M1 ag – activates human CHRM1 receptor. P11229. CHO-K1 hM1, Fluo-8 calcium fluorescence, agonist mode; 0% DMSO, 100% acetylcholine EC100. activation, % at 3 µM. 360,000 compounds, 0.33% hits. AID 588814;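 active = activation above the run's mean compound activation plus 3 SD, cut at about 16% in these data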;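 note: peak over basal fluorescence ratio within a 140 s kinetic read after compound addition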
# M1 antag – human CHRM1 antagonism | CHO-K1 hM1, Fluo-8 calcium fluorescence, ACh EC80 antagonist | inhibition, % at 3 µM | 360,000 compounds, 1.3% hits;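 active = percent inhibition above its own plate's cutoff, namely the mean of that plate's compound wells plus 3 SD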;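 note: peak over basal fluorescence ratio during 140 s after agonist addition; 0% = ACh EC80 plus DMSO and 100% = DMSO alone without agonist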
# CHO-K1 Ca PAM – counter-screen for M1 PAMs: effect in parental CHO-K1 cells | ATP EC20, Fluo-8 calcium fluorescence; 0% at ATP EC20, 100% at ATP max | activation, % at 3 µM | 360,000 compounds, 0.02% hits | AID 602247;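 active = activation above the run cutoff, the mean activation of all test compounds plus 3 SD, cut at about 40% in these data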;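 note: peak over basal fluorescence ratio in a 140 s read after ATP addition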
# Numbers without * were called inactive.
SMILES,CHRM1 PAM,M1 ag parental,CHO-K1 Ca antag,M1 ag,M1 antag,CHO-K1 Ca PAM
O=c1nc2ccccc2c(NS(=O)(=O)c2ccccc2)n1-c1ccccc1,8,0,2,-1,-7,-3
O=C(Nc1ccc(F)cc1)Nc1cnccn1,5,2,-9,0,-7,13
CNc1ncnc2c1ncn2[C@H]1CN(Cc2cccnc2)C[C@@H](CO)O1,7,0,15,3,-4,-17
CC(=O)c1ccc(S(=O)(=O)N2CCN(c3nc(-c4cccnc4)nc4ccccc34)CC2)cc1,-30,4,-8,-6,76*,-3
CC(=O)c1ccc(NC(=S)NCCc2ccc(S(N)(=O)=O)cc2)cc1,3,3,-21,-4,-4,3
O=C(COC(=O)c1cc(S(=O)(=O)N2CCCCC2)ccc1N1CCOCC1)c1ccc(F)cc1,2,0,-17,-5,-11,27
NC(=O)CCN1CCN(Cc2nc(C(c3ccccc3)c3ccccc3)no2)CC1,-36,0,-3,-15,29*,18
CSCCC(NS(=O)(=O)c1ccc2c(c1)OCCO2)C(=O)N(C)Cc1ccc(F)cc1 (centres undefined),-7,9,0,-1,16,5
O=C(Nc1cccc(-c2nc3ccccc3s2)c1)c1cccs1,-5,2,6,-11,30*,6
CC(NC(=O)COC(=O)c1cc(Cl)nc(Cl)c1)c1ccccc1 (centres undefined),11,23*,-9,5,-9,13
O=C(O)CNC(=O)c1ccccc1F,6,0,11,0,-2,-5
CC1(C(=O)NS(=O)(=O)C2CC2)CCCN(C(=O)Cc2ccc3ccccc3c2)C1 (centres undefined),6,0,4,-2,-4,3
CCOC(=O)N1CCC(NC(=O)C2CCCN(Cc3nc(-c4ccc(CC)cc4)oc3C)C2)CC1 (centres undefined),-9,7,24*,-2,11,1
Cn1c(CC(=O)NN)c(Sc2ccccc2)c2ccccc21,7,1,-19,-5,-17,17
Cc1ccc(N(C)C(=O)N2CCN(S(=O)(=O)c3ccc(C)cc3)CC2)cc1,25*,1,-7,19*,-15,-13
Cc1ccc(NC(=O)COC(=O)Cc2cccs2)cc1S(=O)(=O)N1CCOCC1,1,1,-2,0,0,-9
CCn1cc(S(=O)(=O)CC(=O)Nc2cc(C)on2)c2ccccc21,-5,1,-3,-1,18,16
CCOC(=O)C1(CC2CCCCO2)CCN(Cc2cc3ccccc3[nH]2)CC1 (centres undefined),-32,57*,9,62*,29*,-8
O=C(NCc1csc2ccccc12)Nc1cc(Cl)cc(Cl)c1,-21,4,13,0,33*,-18
COc1ccccc1-c1noc2c1C(=O)N(Cc1cn(Cc3ccccc3)nn1)CC2,-2,3,-11,-5,-24,9
O=C(Nc1ccccc1)c1cc(C2CCCN(C(=O)c3ccccc3)C2)on1 (centres undefined),1,2,-14,-8,-9,17
CCCCCNC(=O)c1ccc(NC(=O)CC2SC(N3CCCC3)=NC2=O)cc1 (centres undefined),4,0,-8,-5,-11,18
CCOc1ccc(-c2cc(C(=O)OC)nc3c2c(=O)n(C)c(=O)n3C)cc1,13,0,-6,-1,-17,11
CC1=C(C(=O)N2CCOCC2)CC(CC(=O)NC(c2ccccc2)c2ccccc2)C(=O)N1Cc1ccc(F)cc1 (centres undefined),2,0,-5,-4,-4,3
O=[N+]([O-])c1ccc(COc2cccc(CN3CCCCC3)c2)cc1,-9,2,-10,-9,7,3
Cc1cc(C)nc(/N=C(\N)Nc2ccc(OCCC(C)C)cc2)n1,-30,33*,52*,33*,84*,-12
CCOc1cccc(-c2c(C(=O)N/N=C(\C)c3cccs3)nnn2-c2nonc2N)c1,4,6,-17,31*,0,29
Cc1cc(/C=C2/SC(=S)N(c3cccc(Cl)c3)C2=O)c(C)n1-c1cccnc1,-17,9,23,5,27*,3

# Compound activity: PubChem BioAssay, The Scripps Research Institute Molecular Screening Center
